Measurements from PubChem BioAssay.
Inconclusive results are not listed. Active and inactive are the calls of the source.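 The calls were made as follows, unless noted: active = response below a set limit, under 55% cells CD8-positive and vesicle-bound, and CD8 cells' 90th-percentile brightness under 279; inactive = the rest.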

What was measured:
[1] = rapamycin-like changes in RPL19A-GFP expression – cell-based, S. cerevisiae, multiplex flow cytometry, primary screen (AID 1862; in the data active = percent of DMSO control GFP below about 86%;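 also: lower values mimic rapamycin by blocking the RPL19A rise seen in DMSO cells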); details: S. cerevisiae RPL19A-GFP strain, flow cytometry fluorescence, 3 h; at 10 µM; stronger effect = lower value
[2] = TOR pathway GLN3 branch reporter MEP2-GFP changes – S. cerevisiae, multiplex flow cytometry, primary screen (AID 1867;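 active = GFP response, as percent of the DMSO control, above the screen-wide mean plus 3 SD, about 139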;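 also: median GFP channel fluorescence of barcode-gated MEP2-GFP cells measured by flow cytometry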); details: S. cerevisiae MEP2-GFP strain, 3 h, at 10 µM, stronger effect = higher value, 100% means same as DMSO wells
[3] = TOR pathway RTG branch CIT2 reporter changes – S. cerevisiae, GFP fusion, multiplex flow cytometry, primary screen (AID 1870;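 active = percent response above a set limit, the screen-wide mean plus 3 SD, cut at about 130% in these data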;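 also: barcoded CIT2-GFP strain pooled with four other GFP strains with rapamycin as positive control; median GFP fluorescence per well over plate mean of DMSO wells so 100% = DMSO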); details: S. cerevisiae CIT2-GFP expression, 3 h, at 10 µM, stronger effect = higher value
[4] = TOR pathway LAP4-GFP level changes – S. cerevisiae, multiplex flow cytometry, primary screen (AID 1873;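 active = GFP signal, as percent of the solvent control, above the screen mean plus 3 SD, about 149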); details: S. cerevisiae LAP4-GFP expression, 3 h, at 10 µM, stronger effect = higher value
[5] = yeast AGP1-GFP level changes, GLN3 branch – cell-based, multiplex flow cytometry, S. cerevisiae, primary screen (AID 1887;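 active = GFP signal above the screen-wide mean plus 3 SD, that is over about 124.5% of the solvent control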;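 also: AGP1-GFP fusion strain of S. cerevisiae within a five-strain barcoded multiplex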); details: 3 h, at 10 µM, stronger effect = higher value
[6] = reduced mouse 2C T cell binding to pMHC/ICAM-1 vesicles – MLPCN validation set, flow cytometry, LFA-1/ICAM-1 modulator project, pilot screen (AID 2523); details: 2C mouse CD8+ T cells, at 7 µM, stronger effect = lower value; double positive events: measured here: CD8+/vesicle+ event percentage;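 as to vesicle binding response: mean PE anti-B7-1 fluorescence of CD8+ cells relative to row control; 100% = QL9-loaded vesicles with DMSO vehicle in the same plate row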
[7] = target: Integrin beta-1 (Homo sapiens) + Integrin alpha-4 (Homo sapiens) (UniProt P13612+P05556); assay: alpha4beta1 integrin LIBS antibody binding reduction – U937 cells, HUTS-21 mAb, flow cytometry, validation set, VLA-4 allosteric modulator project, pilot screen (AID 2674;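 active = inhibition above 50%, about 3 SD of the validation set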;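 also: antibody binding induced by the VLA-4 ligand LDV present at three times its Kd; 0% = LDV ligand with antibody and no compound and 100% = antibody without LDV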); details: HUTS-21 LIBS mAb binding, at 6.7 µM, stronger effect = higher value, binding induced by LDV ligand
[8] = calorie-restriction mimetic ROS inhibitors, yeast – validation compound set, pilot screen (AID 2706;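 active = superoxide response below 65% of plate, a cut near 3 SD across the whole screen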;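 also: yeast exposed to compound for one week at 30 degrees C before staining; 100% = mean of all compound wells on the same plate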); details: S. cerevisiae aging, superoxide DHE fluorescence; at 10 µM; stronger effect = lower value
[9] = target: Beta-adrenergic receptor kinase 1 (Homo sapiens) (UniProt P25098); assay: GRK2 binders displacing RNA aptamer, biochemical, validation, human GRK2, bead flow cytometry (AID 488806;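 active = aptamer binding inhibition above 30%, about 3 SD of noise from non-fluorescent compounds; inactive = inhibition at or below 30%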); details: bead-bound GRK2, FAM-aptamer displacement, at 10 µM, stronger effect = higher value
[10] = target: Beta-2 adrenergic receptor (Homo sapiens) (UniProt P07550); assay: agonist-induced loss of surface beta2AR – cell-based, FAP fluorogen, flow cytometry, validation set, pilot screen (AID 504459;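 active = percent response above 42, roughly 3 SD of non-fluorescent test compounds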;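 also: agonist-driven loss of surface beta2AR via internalization measured by FAP dye flow cytometry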); details: Am2.2-beta2AR cells, at 10 µM, stronger effect = higher value
[11] = target: AP-2 complex subunit beta (Homo sapiens) (UniProt P63010); assay: beta-arrestin/AP2 interaction blockers – biochemical, validation set, GST-AP2 beads, flow cytometry, pilot screen (AID 504541;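 active = inhibition above 54%, about 3 SD of non-fluorescent compounds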;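 also: AP2 carries R879A mutation and is captured from E. coli lysate; bead-bound FITC arrestin peptide fluorescence measuring arrestin peptide binding to AP2; 0% = DMSO wells and 100% = excess unlabeled arrestin peptide control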); details: FITC arrestin peptide, at 10 µM, stronger effect = higher value, AP2 beta2 appendage fragment, R879A mutant
[12] = cytosolic pH regulators acting via V-ATPase – S. cerevisiae, pHLuorin, HTS validation (AID 504600; in the data active = response above about 15%;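 also: plate controls were DMSO for no effect and reference compound for full effect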); details: V-ATPase proton transport, at 10 µM, stronger effect = higher value
[13] = tested on: anti-desmoglein-3 scFv antibody binding to human DSG3; assay: blockers of pathogenic pemphigus antibody–desmoglein-3 binding – biochemical, validation compound set, bead-based, flow cytometry, pilot screen (AID 588368;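 active = binding below the plate cutoff, the plate median minus 3 SD, with a reading above zero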;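 also: signal is the median channel fluorescence of bead-bound GFP antibody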); details: Protein G beads, DSG3-Fc, scFv-GFP binding, at 10 µM, stronger effect = lower value
[14] = Nile Red efflux blockade in pump-expressing yeast – validation compound set, multiplex, phenotypic, pilot screen (AID 588506;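 active = efflux inhibition above 0.42, the validation set average plus 4 SD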;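 also: Nile Red retained in cells so higher fluorescence means more efflux inhibition; 0 = negative control wells and 1 = enniatin B 25 µM full block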); details: S. cerevisiae pump-expressing triplex, Nile Red efflux flow cytometry; at 10 µM; stronger effect = higher value; the pumps come from Candida albicans
[15] = target: ATP-binding cassette sub-family B member 6 (Homo sapiens) (UniProt Q9NP58); assay: blockers of ABCB6-driven porphyrin uptake – K562-ABCB6 cells, flow cytometry, validation set, pilot screen (AID 588550;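 active = inhibition above the screen-wide mean plus 3 SD, about 51%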;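 also: 0% = DMSO wells and 100% = benzethonium chloride 70 µM positive control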); details: K562-ABCB6 porphyrin accumulation, 1 h, at 10 µM, stronger effect = higher value
[16] = AML differentiation inducers, ER-HoxA9 marrow cells – cell-based, GFP/MAC1 double positive, flow cytometry, validation set, primary screen (AID 588685;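 active = differentiation response of at least 50%, scaled between solvent and reference control, from cells with both markers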;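 also: compound exposure lasts four days before antibody staining and flow analysis; 0% = DMSO wells and 100% = 5 µM fulvestrant positive control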); details: stronger effect = higher value, normalized: vehicle 0, fulvestrant 100

Sequence of AP-2 complex subunit beta (Homo sapiens) (P63010 whole entry, looked up, the tested form may be a part, one chain of several): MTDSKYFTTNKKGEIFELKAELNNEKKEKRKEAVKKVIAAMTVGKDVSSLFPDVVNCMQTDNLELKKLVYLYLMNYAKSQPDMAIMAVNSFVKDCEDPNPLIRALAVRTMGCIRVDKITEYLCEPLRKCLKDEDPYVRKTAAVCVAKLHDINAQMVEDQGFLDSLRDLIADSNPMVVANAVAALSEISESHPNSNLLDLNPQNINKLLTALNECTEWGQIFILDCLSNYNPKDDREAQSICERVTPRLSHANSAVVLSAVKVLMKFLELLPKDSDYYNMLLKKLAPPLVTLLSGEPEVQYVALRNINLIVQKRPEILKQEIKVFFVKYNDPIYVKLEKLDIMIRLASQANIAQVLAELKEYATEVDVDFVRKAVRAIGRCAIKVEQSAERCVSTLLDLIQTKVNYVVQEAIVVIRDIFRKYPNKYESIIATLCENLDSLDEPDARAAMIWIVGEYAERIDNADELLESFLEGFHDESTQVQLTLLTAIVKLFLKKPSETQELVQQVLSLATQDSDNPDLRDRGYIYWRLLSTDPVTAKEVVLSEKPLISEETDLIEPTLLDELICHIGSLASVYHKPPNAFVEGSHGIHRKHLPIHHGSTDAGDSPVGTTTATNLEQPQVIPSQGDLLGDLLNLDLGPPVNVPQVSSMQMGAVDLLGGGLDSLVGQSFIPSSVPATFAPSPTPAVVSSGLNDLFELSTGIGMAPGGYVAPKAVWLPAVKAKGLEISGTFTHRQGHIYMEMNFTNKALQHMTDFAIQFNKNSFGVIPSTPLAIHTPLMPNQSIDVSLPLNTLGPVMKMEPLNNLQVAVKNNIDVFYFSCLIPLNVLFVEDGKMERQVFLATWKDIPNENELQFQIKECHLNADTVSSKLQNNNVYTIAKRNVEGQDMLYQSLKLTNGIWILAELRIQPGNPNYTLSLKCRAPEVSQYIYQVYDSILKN
Sequence of Integrin beta-1 (Homo sapiens) + Integrin alpha-4 (Homo sapiens) (P05556 whole entry, looked up): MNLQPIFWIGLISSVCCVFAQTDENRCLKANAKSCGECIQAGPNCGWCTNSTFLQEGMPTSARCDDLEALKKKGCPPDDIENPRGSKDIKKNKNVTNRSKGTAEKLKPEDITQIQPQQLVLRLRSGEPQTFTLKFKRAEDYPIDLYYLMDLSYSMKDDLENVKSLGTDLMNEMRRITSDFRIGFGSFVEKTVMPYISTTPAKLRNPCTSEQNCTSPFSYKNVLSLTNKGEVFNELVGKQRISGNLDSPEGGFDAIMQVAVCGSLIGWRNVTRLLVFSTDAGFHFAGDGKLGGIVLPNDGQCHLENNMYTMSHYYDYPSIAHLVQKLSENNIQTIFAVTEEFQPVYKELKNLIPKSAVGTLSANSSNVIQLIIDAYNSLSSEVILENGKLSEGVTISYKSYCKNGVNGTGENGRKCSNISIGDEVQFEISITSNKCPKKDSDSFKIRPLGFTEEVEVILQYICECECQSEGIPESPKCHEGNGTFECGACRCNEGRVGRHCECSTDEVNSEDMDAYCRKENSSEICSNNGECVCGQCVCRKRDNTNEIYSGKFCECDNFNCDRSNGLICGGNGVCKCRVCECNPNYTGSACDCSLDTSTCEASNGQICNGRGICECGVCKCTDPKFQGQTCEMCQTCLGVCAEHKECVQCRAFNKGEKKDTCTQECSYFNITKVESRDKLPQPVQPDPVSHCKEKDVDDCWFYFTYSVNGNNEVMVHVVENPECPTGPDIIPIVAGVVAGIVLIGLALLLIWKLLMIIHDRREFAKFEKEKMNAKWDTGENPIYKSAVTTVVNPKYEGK
Sequence of Integrin beta-1 (Homo sapiens) + Integrin alpha-4 (Homo sapiens) (P13612 whole entry, looked up): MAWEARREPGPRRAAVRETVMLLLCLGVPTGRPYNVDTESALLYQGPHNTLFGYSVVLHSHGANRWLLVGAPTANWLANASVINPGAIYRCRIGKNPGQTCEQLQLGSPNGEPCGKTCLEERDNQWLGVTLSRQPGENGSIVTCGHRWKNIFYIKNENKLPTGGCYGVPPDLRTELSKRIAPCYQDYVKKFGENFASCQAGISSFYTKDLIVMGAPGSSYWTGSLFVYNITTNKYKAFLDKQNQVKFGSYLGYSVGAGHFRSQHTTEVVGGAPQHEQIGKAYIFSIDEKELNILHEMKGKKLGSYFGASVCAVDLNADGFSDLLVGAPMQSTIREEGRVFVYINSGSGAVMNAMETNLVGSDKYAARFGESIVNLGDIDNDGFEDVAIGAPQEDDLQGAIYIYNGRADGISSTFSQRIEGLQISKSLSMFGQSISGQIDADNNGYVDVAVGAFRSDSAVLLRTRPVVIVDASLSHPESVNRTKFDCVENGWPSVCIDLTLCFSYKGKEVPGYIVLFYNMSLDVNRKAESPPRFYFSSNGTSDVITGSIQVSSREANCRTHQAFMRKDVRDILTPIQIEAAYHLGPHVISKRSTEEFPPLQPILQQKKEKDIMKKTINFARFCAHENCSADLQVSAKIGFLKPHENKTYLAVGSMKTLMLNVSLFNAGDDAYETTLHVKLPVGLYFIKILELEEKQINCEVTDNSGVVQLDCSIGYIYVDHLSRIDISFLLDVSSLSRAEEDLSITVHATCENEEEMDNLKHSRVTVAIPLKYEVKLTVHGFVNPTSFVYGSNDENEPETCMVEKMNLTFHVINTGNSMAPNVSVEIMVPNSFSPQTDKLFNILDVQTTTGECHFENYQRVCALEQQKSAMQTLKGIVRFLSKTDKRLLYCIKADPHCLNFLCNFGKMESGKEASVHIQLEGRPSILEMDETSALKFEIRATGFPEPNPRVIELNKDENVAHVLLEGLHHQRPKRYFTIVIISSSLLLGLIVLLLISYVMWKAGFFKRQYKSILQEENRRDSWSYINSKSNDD
Sequence of ATP-binding cassette sub-family B member 6 (Homo sapiens) (Q9NP58 whole entry, looked up): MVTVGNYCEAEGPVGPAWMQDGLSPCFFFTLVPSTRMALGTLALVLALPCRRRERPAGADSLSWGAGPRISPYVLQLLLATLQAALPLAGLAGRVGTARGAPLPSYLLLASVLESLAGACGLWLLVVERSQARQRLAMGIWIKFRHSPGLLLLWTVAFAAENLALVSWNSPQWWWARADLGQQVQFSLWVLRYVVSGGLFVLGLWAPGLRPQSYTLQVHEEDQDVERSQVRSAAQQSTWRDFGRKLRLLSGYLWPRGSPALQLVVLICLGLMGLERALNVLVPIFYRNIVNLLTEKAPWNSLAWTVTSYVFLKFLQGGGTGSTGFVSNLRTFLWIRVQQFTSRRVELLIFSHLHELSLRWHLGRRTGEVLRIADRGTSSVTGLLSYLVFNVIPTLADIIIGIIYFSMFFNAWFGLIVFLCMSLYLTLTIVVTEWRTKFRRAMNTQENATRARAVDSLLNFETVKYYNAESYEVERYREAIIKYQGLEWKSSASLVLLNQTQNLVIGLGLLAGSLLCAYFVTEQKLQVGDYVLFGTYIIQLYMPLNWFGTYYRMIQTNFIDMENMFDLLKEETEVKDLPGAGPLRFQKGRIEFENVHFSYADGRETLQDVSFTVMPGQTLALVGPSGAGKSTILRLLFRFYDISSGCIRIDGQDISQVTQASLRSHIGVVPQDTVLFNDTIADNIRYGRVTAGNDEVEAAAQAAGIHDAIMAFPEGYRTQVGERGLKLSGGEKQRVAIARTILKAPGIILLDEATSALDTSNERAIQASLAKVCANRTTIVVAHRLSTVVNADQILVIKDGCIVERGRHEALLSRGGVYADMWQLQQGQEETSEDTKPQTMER
Sequence of Beta-adrenergic receptor kinase 1 (Homo sapiens) (P25098 whole entry, looked up): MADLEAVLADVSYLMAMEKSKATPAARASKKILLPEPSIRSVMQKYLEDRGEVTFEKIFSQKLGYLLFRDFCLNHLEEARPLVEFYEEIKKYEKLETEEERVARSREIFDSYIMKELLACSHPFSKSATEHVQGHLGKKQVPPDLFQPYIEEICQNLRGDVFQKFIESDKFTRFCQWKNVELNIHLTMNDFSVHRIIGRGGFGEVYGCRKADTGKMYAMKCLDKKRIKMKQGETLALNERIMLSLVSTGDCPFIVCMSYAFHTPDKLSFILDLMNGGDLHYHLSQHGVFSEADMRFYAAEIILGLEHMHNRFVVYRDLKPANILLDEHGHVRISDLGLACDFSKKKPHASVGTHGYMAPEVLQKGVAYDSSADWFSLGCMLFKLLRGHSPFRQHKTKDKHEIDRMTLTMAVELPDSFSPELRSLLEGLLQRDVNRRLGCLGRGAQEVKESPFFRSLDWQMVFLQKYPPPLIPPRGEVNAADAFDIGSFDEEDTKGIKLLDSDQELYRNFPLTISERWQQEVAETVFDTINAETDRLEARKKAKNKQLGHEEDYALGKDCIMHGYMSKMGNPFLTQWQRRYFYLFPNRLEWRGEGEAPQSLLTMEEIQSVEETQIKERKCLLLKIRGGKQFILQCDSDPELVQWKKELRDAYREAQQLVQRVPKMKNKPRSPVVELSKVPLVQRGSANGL
Sequence of Beta-2 adrenergic receptor (Homo sapiens) (P07550 whole entry, looked up): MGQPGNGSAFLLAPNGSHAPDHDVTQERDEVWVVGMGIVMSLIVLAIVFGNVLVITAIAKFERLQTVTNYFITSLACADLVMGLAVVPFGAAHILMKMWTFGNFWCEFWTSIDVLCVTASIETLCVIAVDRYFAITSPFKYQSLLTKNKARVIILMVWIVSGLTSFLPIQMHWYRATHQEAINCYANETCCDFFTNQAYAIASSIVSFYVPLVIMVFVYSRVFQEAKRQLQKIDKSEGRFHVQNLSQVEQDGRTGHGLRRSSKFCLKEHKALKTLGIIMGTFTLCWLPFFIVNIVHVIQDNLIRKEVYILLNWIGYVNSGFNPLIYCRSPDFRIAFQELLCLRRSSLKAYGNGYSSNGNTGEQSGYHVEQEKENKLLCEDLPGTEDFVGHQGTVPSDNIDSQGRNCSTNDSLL

| Structure (SMILES) | percent of DMSO control GFP [1] | GFP response vs DMSO [2] | percent response of DMSO control [3] | GFP response vs DMSO [4] | GFP response, % of DMSO [5] | double positive events [6] | vesicle binding response [6] | inhibition [7] | superoxide response (% of plate) [8] | aptamer binding inhibition [9] | response [10] | inhibition [11] | response [12] | binding (% of control) [13] | efflux inhibition (fraction of control) [14] | inhibition [15] | differentiation response [16] |
| --- | --- | --- | --- | --- | --- | --- | --- | --- | --- | --- | --- | --- | --- | --- | --- | --- | --- |
| Cc1cc(/C=N/O)c(C)n1-c1ccc(Br)cc1 | 100% (inactive) | 101% (inactive) | 96.5% (inactive) | 93.7% (inactive) | 91.1% (inactive) | 65.6% | 263% (inactive) | -7.79% (inactive) | 115% (inactive) | 2% (inactive) | 11.8% (inactive) | -0.76% (inactive) | -0.17% (inactive) | 105% (inactive) | -0.145 (inactive) | -1% (inactive) | -6.03% (inactive) |
| C[C@]12CC[C@@H]3c4ccc(O)cc4CC[C@H]3[C@@H]1CC[C@@H]2O | 98.8% (inactive) | 105% (inactive) | 98.2% (inactive) | 132% (inactive) | 98.6% (inactive) | 63% | 186% (inactive) | 5.41% (inactive) | 97.8% (inactive) | 1% (inactive) | -1.92% (inactive) | 21.6% (inactive) | 2.25% (inactive) | 103% (inactive) | 0.68 (active) | 4% (inactive) | 9.54% (inactive) |
| CC(NC(=O)OCc1ccccc1)C(=O)N1CC(O)CC1C(=O)O (stereo not drawn) | 103% (inactive) | 112% (inactive) | 90.1% (inactive) | 105% (inactive) | 103% (inactive) | 62.9% | 182% (inactive) | 6.4% (inactive) | 97.5% (inactive) | 3% (inactive) | 9.77% (inactive) | 31.1% (inactive) | -4.2% (inactive) | 99.5% (inactive) | 0.8 (active) | 4% (inactive) | 29.6% (inactive) |
| COc1cc(C(=O)Nc2cccc(-c3nnc(-c4ccco4)o3)c2)ccc1OC(C)=O | 103% (inactive) | 103% (inactive) | 104% (inactive) | 109% (inactive) | 107% (inactive) | 52.3% | 52.3% (active) | 12.5% (inactive) | 109% (inactive) | 5% (inactive) | 3.82% (inactive) | 64.4% (active) | 2.66% (inactive) | 106% (inactive) | 0.17 (inactive) | -5% (inactive) | -10.9% (inactive) |
| CC(N=C(NC#N)Nc1ccncc1)C(C)(C)C (stereo not drawn) | 102% (inactive) | 103% (inactive) | 103% (inactive) | 99.1% (inactive) | 100% (inactive) | 59.1% | 97.4% (inactive) | 5.61% (inactive) | 104% (inactive) | 3% (inactive) | -2.47% (inactive) | 0.53% (inactive) | -9.1% (inactive) | 101% (inactive) | 0.09 (inactive) | -10% (inactive) | -1.65% (inactive) |
| COc1ccc(CCN(C)Cc2nc(Cc3ccc(OC)c(OC)c3)no2)cc1OC | 100% (inactive) | 105% (inactive) | 102% (inactive) | 109% (inactive) | 108% (inactive) | 62.5% | 222% (inactive) | 15.1% (inactive) | 92.6% (inactive) | 1% (inactive) | -13.9% (inactive) | 2.64% (inactive) | 8.73% (inactive) | 98.8% (inactive) | 0 (inactive) | 1% (inactive) | 29.5% (inactive) |
| CC(=O)O[C@H]1C[C@@]2(C)[C@@H](C[C@@H](O)[C@H]3[C@@]4(C)CC[C@@H](O)[C@@H](C)C4CC[C@@]32C)/C1=C(\CCC=C(C)C)C(=O)O (stereo partly drawn) | 102% (inactive) | 107% (inactive) | 104% (inactive) | 106% (inactive) | 115% (inactive) | 63.4% | 177% (inactive) | 11.7% (inactive) | 116% (inactive) | -1% (inactive) | -16.8% (inactive) | -14.5% (inactive) | -3.26% (inactive) | 100% (inactive) | 0.17 (inactive) | 3% (inactive) | -9.91% (inactive) |
| O[C@H]1COC2C1OC[C@@H]2O (stereo partly drawn) | 99% (inactive) | 107% (inactive) | 102% (inactive) | 115% (inactive) | 118% (inactive) | 58.3% | 204% (inactive) | 1.44% (inactive) | 87.6% (inactive) | 0% (inactive) | -28.6% (inactive) | 3.72% (inactive) | 1.96% (inactive) | 104% (inactive) | 0 (inactive) | 2% (inactive) | -4.99% (inactive) |
| COc1cc(C=NCC2OCCc3ccccc32)cc(OC)c1 (stereo not drawn) | 99% (inactive) | 105% (inactive) | 95.8% (inactive) | 117% (inactive) | 100% (inactive) | 57.8% | 136% (inactive) | -1.79% (inactive) | 101% (inactive) | 4% (inactive) | 4.4% (inactive) | 17.8% (inactive) | 1.44% (inactive) | 103% (inactive) | -0.46 (inactive) | -47% (inactive) | -7.2% (inactive) |
